MITF primary – inhibitors of human MITF | inhibition, % at 2.6 µM | 0.91% of 650,000 active | AlphaScreen MITF homodimerization, bead proximity signal | O75030; in the data active = inhibition above about 50%;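 also: 0% = vehicle wells with protein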
Target sequence (O75030 whole entry, looked up): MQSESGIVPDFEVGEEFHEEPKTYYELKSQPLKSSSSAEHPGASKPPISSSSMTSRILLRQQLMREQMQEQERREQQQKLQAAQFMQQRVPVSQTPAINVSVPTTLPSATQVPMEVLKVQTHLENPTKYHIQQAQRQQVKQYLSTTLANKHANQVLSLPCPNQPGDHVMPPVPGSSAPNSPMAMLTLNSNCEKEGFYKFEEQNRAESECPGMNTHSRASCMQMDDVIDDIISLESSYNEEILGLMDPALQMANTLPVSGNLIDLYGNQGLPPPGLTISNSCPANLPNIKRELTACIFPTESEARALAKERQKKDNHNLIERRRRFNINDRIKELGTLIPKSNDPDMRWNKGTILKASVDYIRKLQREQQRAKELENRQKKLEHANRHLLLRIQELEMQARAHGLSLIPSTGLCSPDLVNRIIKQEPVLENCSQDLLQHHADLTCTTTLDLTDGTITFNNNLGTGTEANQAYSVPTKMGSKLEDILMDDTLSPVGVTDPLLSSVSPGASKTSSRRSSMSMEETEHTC
TEAD-YAP inh – TEAD-YAP interaction inhibition | AID 1259422 | HEK-TIYL cells, TEAD-Gal4/YAP UAS-luciferase luminescence | 1.4% of 640,000 active | inhibition, % at 9.12 µM; in the data active = inhibition above about 32%;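 also: 0% = median of test compound wells and 100% = reference inhibitor wells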
GPR151 activ – activates the human receptor GPR151. 1% of 650,000 active. PathHunter beta-arrestin GPR151 cells, luminescence. activation, % at 11.2 µM. AID 1508602; in the data active = activation above about 4.9%;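 also: 0% = median of compound wells and 100% = cells with positive control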
FBW7 activator – activators of human E3 ligase FBW7; Q969H0; normalized activity (activation), % at 26.1 µM; 0.13% of 650,000 active; AlphaScreen FBW7–phospho-cyclin E peptide binding, activator screen; AID 1259310; in the data active = normalized activity above about 1.9%;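 also: purified mutant Fbw7 with reduced substrate affinity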
An asterisk follows results filed as active. The list is not random: actives were taken first. Their share in the collection is about 3.5%.

Screening COc1ccc(C2CC(=O)C3=C(C2)NC(C)=C(C(=O)OC(C)C)C3c2cccc(C)c2)cc1OC (centres undefined) returned MITF primary 4, TEAD-YAP inh 52*, GPR151 activ -1 and FBW7 activator 0.
`COc1ccc(C(=O)N2CCC(N3CCCC3)CC2)cc1` gave MITF primary 31, TEAD-YAP inh 0, GPR151 activ 4 and FBW7 activator 0.
Screening Nc1c(S(=O)(=O)O)cc(S(=O)(=O)O)c2cccc(O)c12 returned MITF primary 46, TEAD-YAP inh 9, GPR151 activ 0 and FBW7 activator -1.
O=c1c2ccccc2[nH]c(=S)n1CCc1c[nH]c2ccccc12 was read as MITF primary 1, TEAD-YAP inh -20, GPR151 activ 0 and FBW7 activator 0.
For COc1cccc(NC(=O)CN(C)CC(=O)Nc2ccc(-c3ccccc3)cc2)c1 the results were MITF primary -1, TEAD-YAP inh -7, GPR151 activ 1 and FBW7 activator 0.
`CC[n+]1ccccc1/C=C/N(C(C)=O)c1ccccc1` gave MITF primary 10, TEAD-YAP inh -9, GPR151 activ 0 and FBW7 activator 1.
For COc1cc(OC)c(OC)cc1CN(C)C1CCN(C)CC1 the results were MITF primary 25, TEAD-YAP inh -4, GPR151 activ 0 and FBW7 activator 0.
Screening CCOc1ccc(-c2cnc(NCc3cc(OC)ccc3OC)n2C)cc1 returned MITF primary 31, TEAD-YAP inh 7, GPR151 activ 0 and FBW7 activator 0.
COc1cccc(CN2CCN(Cc3cccc(OC)c3)C(CCO)C2)c1 (centres undefined) was read as MITF primary -8, TEAD-YAP inh -1, GPR151 activ -1 and FBW7 activator 0.
`Cc1ccc2nc(-c3ccc(O)cc3)[nH]c2c1` gave MITF primary 9, TEAD-YAP inh 44*, GPR151 activ -11 and FBW7 activator 0.
For O=C(/C=C/Nc1ccc(Cl)cc1)c1ccccc1 the results were MITF primary 9, TEAD-YAP inh 35*, GPR151 activ -2 and FBW7 activator 0.
Screening COCCN(CC(=O)NCCc1ccccc1)C(=O)CCC(=O)Nc1cc(C)ccn1 returned MITF primary 1, TEAD-YAP inh 33*, GPR151 activ 4 and FBW7 activator 0.
For Cn1nc(CC(=O)Nc2ccc(Cl)cc2)c2ccccc2c1=O the results were MITF primary 19, TEAD-YAP inh 39*, GPR151 activ -1 and FBW7 activator 1.
CSc1nnc(NC(=O)c2ccccc2C)s1 was read as MITF primary 3, TEAD-YAP inh 41*, GPR151 activ -9 and FBW7 activator 0.
For COc1ccc(CCNc2nc(NC3CCC(O)CC3)nc3c2ncn3-c2ccccc2)cc1 (centres undefined) the results were MITF primary 8, TEAD-YAP inh 48*, GPR151 activ 1 and FBW7 activator 0.
`CNS(=O)(=O)c1ccccc1Nc1cc(Nc2ccc3c(c2)CCC(=O)N3)ncc1C(F)(F)F` gave MITF primary -5, TEAD-YAP inh 93*, GPR151 activ 0 and FBW7 activator 0.
Screening CCN(c1ncnc(N)c1[N+](=O)[O-])C1CCCCC1 returned MITF primary 21, TEAD-YAP inh 51*, GPR151 activ 0 and FBW7 activator 0.
Screening COc1ccc(CN2CCN(C(=O)c3cccc4ccccc34)CC2)cc1OC returned MITF primary 44, TEAD-YAP inh -2, GPR151 activ 1 and FBW7 activator 0.
Screening O=C(N/N=C/c1c(Cl)cccc1Cl)C(=O)Nc1cccc(F)c1 returned MITF primary -4, TEAD-YAP inh -20, GPR151 activ -1 and FBW7 activator 0.
CC(C)n1cnc2c(NCc3nc4ccccc4[nH]3)nc(NCc3cccnc3)nc21 was read as MITF primary 18, TEAD-YAP inh 59*, GPR151 activ -2 and FBW7 activator 0.
CC(C)Oc1ccc(Br)cc1C(=O)N/N=C/c1ccc2c(c1)OCO2 was read as MITF primary 5, TEAD-YAP inh 40*, GPR151 activ -1 and FBW7 activator 0.
For O=C(NC1CCCCC1)c1ccccc1C(F)(F)F the results were MITF primary 8, TEAD-YAP inh -4, GPR151 activ -1 and FBW7 activator 0.
CCOC(=O)c1ccc2c(c1)sc1nc(-c3ccccc3)cn12 was read as MITF primary 4, TEAD-YAP inh 54*, GPR151 activ -6 and FBW7 activator 0.

Source: PubChem (The Scripps Research Institute Molecular Screening Center)
